Screening data (PubChem)
Many of the other results were omitted from the sample, so hits are more common in it than they were.
ST2 IL33 inh: blocks human ST2 binding to IL-33. Q01638. AlphaLISA ST2-Fc/biotin-IL-33 interaction, 1 h. inhibition, % for hits at 17 µM. 78,000 tested, 2.3% active; in the data active = inhibition above about 30%
Target sequence (Q01638 whole entry, looked up): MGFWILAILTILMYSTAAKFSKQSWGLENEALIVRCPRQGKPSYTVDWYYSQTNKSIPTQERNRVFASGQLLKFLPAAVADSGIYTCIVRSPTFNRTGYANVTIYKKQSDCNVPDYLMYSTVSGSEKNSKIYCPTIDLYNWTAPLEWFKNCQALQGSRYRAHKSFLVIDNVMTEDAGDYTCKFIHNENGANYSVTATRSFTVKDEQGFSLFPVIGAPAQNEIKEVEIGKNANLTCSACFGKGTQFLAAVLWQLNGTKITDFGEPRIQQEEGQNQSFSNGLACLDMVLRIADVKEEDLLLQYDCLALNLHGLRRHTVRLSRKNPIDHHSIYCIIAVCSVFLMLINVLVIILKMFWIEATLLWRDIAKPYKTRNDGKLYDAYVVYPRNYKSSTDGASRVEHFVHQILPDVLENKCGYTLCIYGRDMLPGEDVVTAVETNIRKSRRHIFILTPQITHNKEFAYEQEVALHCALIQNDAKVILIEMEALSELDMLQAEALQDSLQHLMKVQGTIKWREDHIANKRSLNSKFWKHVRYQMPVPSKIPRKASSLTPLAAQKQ
* = called active by the depositor; i = inactive; ! = not active in a repeat.

SMILES | ST2 IL33 inh
c1ccc(-c2nnc([C@H]3CCN(Cc4ccco4)C3)o2)cc1 | i
C[C@@H]1C(=O)O[C@H]2[C@H]1CC[C@@]1(C)Cc3sc(Nc4cccnc4)nc3[C@@H](C)[C@H]21 | 36%*
CCC(C(=O)NCCO)c1ccccc1 (configuration not stated) | i
Brc1c(-c2ccccc2)nc2n1-c1ccccc1C2 | 44%*
COc1ccc(C2SCCN2S(=O)(=O)c2ccc(Br)cc2)cc1 (configuration not stated) | i
O=C(NC[C@H]1O[C@@H](CO)[C@@H](O)[C@H]1N1CCN(c2ccccc2)CC1)c1cccc(F)c1 | 92%*
Cn1cccc1-c1cc(C(=O)NCc2nnc3n2CCCCC3)[nH]n1 | i
O=[N+]([O-])c1ccc(CSc2nnc3c(n2)[nH]c2ccccc23)cc1 | i
O=[N+]([O-])c1cccnc1N1CCOCC1 | i
O=C(Nc1sc2c(c1C(=O)NC1CCS(=O)(=O)C1)CCCC2)c1cccs1 (configuration not stated) | i
COc1ccc(C(=O)Nc2ccccc2I)cc1 | i
O=C(NC1CCCCCC1)c1ccccc1[N+](=O)[O-] | i
CC1CCC(NC(=O)CN2CCN(Cc3ccccc3)C2=O)CC1 (configuration not stated) | i
CC(=O)OC1c2cc(C)ccc2NC(c2ccc(Br)cc2)C1(C)C (configuration not stated) | i
CCCOc1ccc(CNC(=O)CN2C(=O)C(CC)=C(c3ccc(OC)cc3)S2(=O)=O)cc1 | i
c1coc(CNCC2OCc3ccccc3CO2)c1 | i
CNC(=O)[C@@H]1C[C@H](N)CN1C(=O)c1csc2c1CCCC2 | i
CN1CCN([C@@H]2c3ccccc3C3(CCN(Cc4ncc[nH]4)CC3)[C@H]2O)CC1 | i
N#Cc1nc(-c2ccc(Cl)cc2)oc1NCc1ccco1 | 35%*!
CC1(C)C(=O)OC(c2cccc(Br)c2)C(C)(C)C1=O (configuration not stated) | i
COc1cc(OC)c(NC(=O)c2cc3c(=O)oc4ccccc4c3s2)cc1Cl | i
COc1ccc(/C=C/CN2CCN3CCN(C)CC3C2)cc1 (configuration not stated) | i
CCC(=O)Nc1ccc(S(=O)(=O)Nc2onc(C)c2C)cc1 | i
Cc1cccc(C2=N/C(=C\C=C\c3ccccc3)C(=O)O2)c1 | 37%*
COc1cc(/C=C2\C(=O)N(c3cccc(C(=O)O)c3)N=C2C)cc([N+](=O)[O-])c1O | i
SMILES | ST2 IL33 inh
CCN(CC)c1ccc(/C=C2\SC(=O)N(CC(=O)N3CCOCC3)C2=O)cc1 | i
O=C(CSc1nnc2c(n1)[nH]c1ccccc12)Nc1nc2ccc([N+](=O)[O-])cc2s1 | i
O=C1CC(N2CCOCC2)C(=O)N1c1cccc(Cl)c1 (configuration not stated) | i
COc1ccc(/C=N\OC(=O)c2ccc(Cl)cc2)cc1Cn1cnc([N+](=O)[O-])n1 | i
Cc1c(Cl)cccc1N=Cc1nc(-c2ccccc2)oc1O | i
O[C@@H]1C[C@@H](c2nc(-c3ccc4c(c3)OCO4)no2)N(C2CCOCC2)C1 | 33%*
Cc1nc(C(=O)N(C)C2CCCN(CCCc3ccccc3)C2)cs1 (configuration not stated) | i
Cc1cnc(-c2c(-c3ccccc3)ncn2CCCc2ccncc2)[nH]1 | i
COc1ccc(CC(=O)N2N=C(C)CC2(O)c2cccnc2)cc1 (configuration not stated) | i
O=C(NCc1ccc2c(c1)OCO2)c1ccc2nc(-c3ccccn3)c(-c3ccccn3)nc2c1 | i
COC(=O)C1C(=O)CC(C)(O)C(C(=O)OC)C1c1ccccc1 (configuration not stated) | i
Cc1ccc(N2CN=c3s/c(=C\c4ccco4)c(=O)n3C2)cc1 | 34%*
CCOC(=O)c1cccnc1N1CCN(Cc2cccc3nsnc23)CC1 | i
CN(C(=O)c1nn(-c2ccc(Cl)cc2)c(=O)c2ccccc12)C1CCCCC1 | i
O=S(=O)(Nc1ccc(S(=O)(=O)Nc2ccc(Cl)cc2)cc1)c1ccccc1 | i
O=C(CCCn1c(=O)c2sccc2n(Cc2ccccc2F)c1=O)NCc1ccco1 | i
O=C(Nc1nnc(Cc2ccc(F)cc2)s1)c1cccs1 | i
COc1ccccc1N=Cc1cccc([N+](=O)[O-])c1O | i
O=c1c(-c2ccccc2CN2CCOCC2)ccc2n1C[C@H]1C[C@@H]2CN(Cc2ccc(CO)o2)C1 | i
CC(=O)Nc1ccc(/C=C2/SC(=Nc3ccccc3)NC2=O)cc1 | 31%*
COc1ccc(C(=O)Nc2ccc3nn(-c4ccc(Cl)cc4)nc3c2)cc1 | 37%*
CCN(CC)S(=O)(=O)c1ccc(C(=O)N=c2sc3cc(OC)ccc3n2CC)cc1 | i
Cc1cc(C)c(S(=O)(=O)Nc2ccccc2)cc1S(=O)(=O)Nc1ccccc1 | i
CCc1ccc2nc(NCCNC(C)=O)cc(C)c2c1 | i
CCOc1ccc2nc(SCC(=O)Nc3ccc4c(c3)OCO4)[nH]c2c1 | i
SMILES | ST2 IL33 inh
O=[N+]([O-])c1ccccc1S(=O)(=O)Nc1ccc(Cl)c(Cl)c1 | i
CCc1cccc(C)c1NC(=O)CSc1nccn1C | i
O=C(O)CNCc1c(Cl)cccc1Cl | i
N#Cc1c(-c2ccccc2)c(C#N)c2nc3ccccc3n2c1N | 32%*
C[C@H]1[C@@H]2[C@@H](O)C([C@H](C)C(=O)N(C)CCC#N)CC[C@@]2(C)CC[C@@H]1NC(=O)c1cncnc1 (some centres not stated) | i
COc1ccc(NC(=O)c2ccc(Br)cc2)c([N+](=O)[O-])c1 | i
COCCOC(=O)C1=C(C)NC2=C(C(=O)CCC2)C1c1ccccc1 (configuration not stated) | i
Cc1cc2ncn(C(=O)c3cccs3)c2cc1C | i
Nc1nc(-c2ccccc2)c(Br)c(=O)[nH]1 | i
O=C(O)c1cccc(CN2C(=O)SC(Nc3cccc(C(=O)O)c3)C2=O)c1 (configuration not stated) | i
O=C(CSc1n[nH]c(-c2ccccc2Cl)n1)Nc1ccccc1F | i
Cc1ncnc(N2CCC(N3CCCC(C(=O)N4CCCC4)C3)CC2)c1C (configuration not stated) | i
Cc1ccc(NC(=O)CCC(=O)O)c(C)c1 | i
COc1ccc(CN2C[C@H](O)C[C@H]2c2nc(Cc3ccc(F)cc3Cl)no2)c2ccccc12 | i
COCC1Cc2cc3c(c(OC)c2C(c2ccc(OC)c(OC)c2)C1COC)OCO3 (configuration not stated) | i
O=C(Nc1ccsc1)N[C@H]1C[C@H]2C(=O)NC[C@@H](CCC(=O)N3CCN(c4ccccn4)CC3)N2C1 | 52%*
O=C(Nc1ccc(F)cc1F)c1coc(=O)c2ccccc12 | i
COc1cc(-c2nc(=O)[nH]c3ccc(Cl)cc23)cc(OC)c1OC | i
COc1c(-c2ccc(O)c(O)c2)oc2cc(O)cc(O)c2c1=O | i
CN(C)C(=O)c1ccc2c(c1)NC(=O)C1CCCCN21 (configuration not stated) | i
O=C(C1CC1)N1CCc2cc(Br)cc(S(=O)(=O)NCc3ccc(F)cc3)c21 | i
